HIF-2a inh = blocks HIF-2a reporter activity; 360,000 tested, 0.72% active; AID 624352; inhibition, % at 18.8 µM; 786-0 RCC cells HIF-2a reporter, luciferase luminescence, overnight;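 active = inhibition of the luminescence signal of 40% or more relative to plate controls, in a single-dose primary screen at 18.75 µM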
TROY NFkB inh = blocks TROY-dependent signaling in reporter cells. 360,000 tested, 0.98% active. inhibition, % at 10 µM. Q293 LMP1-TROYcd NF-kB luciferase reporter, 4 h;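 active = compounds whose plate-normalised and pattern-corrected inhibition of the luciferase reporter signal at the single screening dose is 50% or more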
KKLEB tox = reduces viability of KKLEB cystic fibrosis airway cells | activity change (cytotoxicity), % at 5 µM | 360,000 tested, 0.36% active | KKLEB CF airway cells viability, ATPlite luminescence, overnight; hits give low values; cells stimulated with P. aeruginosa culture filtrate;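 active = corrected activity change at or below -50% at 5 µM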
Peg3 prom inh = inhibitors of Peg3 promoter. HeLa PEG-Prom luciferase reporter, luminescence, overnight. inhibition, % at 20 µM. 360,000 tested, 1.7% active. AID 588405;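 active = inhibition of at least 50% at 20 µM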
TWEAK Fn14 block = blocks TWEAK-Fn14 interaction in a reporter cell assay; 360,000 tested, 2% active; TWEAK-stimulated Fn14 reporter cells, luciferase luminescence, 8 h; inhibition, % at 10 µM; AID 1159606; in the data active = inhibition above about 50%
CF NFkB block = inhibitors of cystic fibrosis induced NF-kB; inhibition, % at 5 µM; KKLEB NF-kB-GFP reporter, PAF-induced, GFP fluorescence overnight; AID 588850; 360,000 tested, 0.86% active;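 active = at least 50% inhibition at 5 µM, scaled per plate between neutral and stimulator controls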;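 note: PAF is a Pseudomonas aeruginosa culture filtrate used as stimulus; plate controls were PAF-stimulated DMSO wells for no effect and unstimulated DMSO wells for full effect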
* marks the source's active call; other numbers are inactive results; nt = not tested or not shown. In the library only some 4% were active in any assay of this set; here they are far more common.

SMILES | HIF-2a inh | TROY NFkB inh | KKLEB tox | Peg3 prom inh | TWEAK Fn14 block | CF NFkB block
Cn1c(N)c(C(=O)COC(=O)c2cc(S(=O)(=O)N3CCOCC3)ccc2F)c(=O)n(C)c1=O | -15 | 36 | -10 | 89* | -16 | -8
O=C(NCc1ccco1)c1ccc2sc([C@H]3C[C@H](O)[C@@H](CO)O3)nc2c1 | -34 | -11 | -9 | -11 | -20 | 14
COC(=O)C1=C(C)NC(=O)NC1c1ccc(N2CCC(c3ccccc3)=N2)cc1 (configuration not stated) | -10 | 52* | 6 | 6 | 41 | -7
Cc1ccccc1CN(C)C1CCN(C)CC1 | 23 | 22 | -3 | 6 | 110* | -7
Cc1ccc(OCc2nn3c(-c4ccco4)nnc3s2)cc1 | -59 | -23 | 6 | -47 | -22 | -6
COc1cc(CC(=O)OCC(=O)N(C)C2CCCCC2)cc(OC)c1OC | 12 | 14 | -6 | 15 | 0 | 6
COc1ccc(CCNC(=O)N2c3ccccc3Sc3ccccc32)cc1 | 29 | 45 | 0 | 33 | 55* | 13
O=C(/C=C/c1ccc(F)cc1)NC(=S)N1CCCCC1c1cccnc1 (configuration not stated) | 0 | -20 | 2 | 1 | -5 | -2
CCOc1cc2c(cc1OCC)CN(C(=O)c1cccc(S(=O)(=O)N3CCCC3)c1)CC2 | 13 | 21 | -3 | 16 | -12 | 8
COc1ccc(CC(N)c2csc(NC(=O)c3cccs3)n2)cc1 (configuration not stated) | 2 | 7 | -30 | 13 | 14 | -8
CC[C@H](C)[C@@H]1NC(=O)[C@@H](CC(C)C)NC(=O)[C@H](C(C)C)NC(=O)[C@H]2CSSC[C@H](NC1=O)C(=O)N2 | 96* | 86* | -106* | 98* | 107* | 82*
N=c1c2c(-c3ccccc3)c(-c3ccccc3)n(Cc3ccco3)c2ncn1CCO | 37 | -19 | -17 | 93* | -13 | 9
CN(C)c1ccc(CNn2cnnc2SCc2ccc(F)cc2)cc1 | -65 | -20 | -6 | -16 | -18 | -6
N=c1c2c(n(Cc3ccc(Cl)c(Cl)c3)c3c1CCC3)CCCC2 | 25 | 45 | -17 | 39 | 48 | 38
O=C(CSc1nc2ccc(NC(=O)CSc3nnnn3-c3ccccc3)cc2s1)Nc1ccccc1 | -7 | 15 | -65* | 35 | -70 | 61*
N#Cc1ccccc1NC(=O)COC(=O)CCc1ccccc1 | 12 | -2 | -3 | 6 | -14 | 0
CCC(=O)Nc1ccc2c(c1)C(=O)c1ccccc1C2=O | -287 | -55 | 7 | -171 | -18 | -65
COc1cccc(OC)c1NC(=O)C1CCCN1C(=O)Nc1ccccc1F (configuration not stated) | 5 | -5 | 1 | 8 | -5 | 9
COc1cc(CNCCc2c[nH]c3ccccc23)ccc1OCc1ccc(F)cc1 | 3 | -26 | -18 | 112* | -2 | 9
C#CCOCCOCCOCCNc1nc(N2CCN(C(=O)CCCCCCCCCCNC(=O)[C@H](CCCCN)n3cc(C[C@@H](C)CC)nn3)CC2)nc(N2CCN(C(=O)CCCCCCCCCCNC(=O)[C@H](CCCCN)n3cc(C[C@@H](C)CC)nn3)CC2)n1 | 24 | 65* | -28 | 105* | 51* | 9
O=C(CSc1ncnc2c1sc1ccccc12)Nc1ccc(Br)cc1 | 10 | -8 | -57* | -7 | -51 | 43
CN(C)CCCN1C(=O)c2cccc3c([N+](=O)[O-])ccc(c23)C1=O | 20 | -58 | 4 | 91* | 8 | 0
CC(C)Cn1c(N)c(C(=O)COC(=O)CC23CC4CC(CC(C4)C2)C3)c(=O)n(C)c1=O | 17 | 59* | -4 | 22 | 73* | -4
CCN(CC)CCNC(=S)Nc1ccc2nc(N3CCCC3)cc(C)c2c1 | 14 | -19 | -7 | 32 | -41 | 1
Nc1nc(CCl)nc(N(c2ccccc2)c2ccccc2)n1 | 37 | 0 | -73* | 46 | 10 | 70*
COc1ccc(/C=C2\SC(=O)N(CCCC(=O)Nc3ccc(C(=O)O)cc3)C2=O)cc1OC | 13 | -21 | 1 | 11 | 1 | -18

Bioassay records as filed in PubChem.
